Among all 39,000 compounds or so, about 500 (1.3%) were called active. Shown is part of a subset that was picked to be rich in actives.

The results in this text go back to the antibiotic and cytotoxicity screens of Wong et al. (2023).

This test has as its system S. aureus RN4220. Description: growth inhibition call (relative growth <= 0.2). Conditions: 50 µM.
For `C[C@H]1CCCCO[C@H](CN(C)C(=O)Cc2ccccc2)[C@@H](C)CN([C@@H](C)CO)C(=O)c2cc(NC(=O)Nc3ccc(F)cc3)ccc2O1`, the growth inhibition call is “inactive”.
With `CN[C@@H]1[C@H](O[C@H]2[C@H](O[C@H]3[C@H](O)[C@@H](O)[C@H](NC(=N)N)[C@@H](O)[C@@H]3NC(=N)N)O[C@@H](C)[C@]2(O)C=O)O[C@@H](CO)[C@H](O)[C@H]1O` the entry was “inactive”; with `Cc1ccc(S(=O)(=O)Nc2ccc3c(c2)C(=O)N([C@H](C)CO)C[C@@H](C)[C@H](CN(C)Cc2ccc(C(F)(F)F)cc2)O3)cc1`, “inactive”.
`COc1ccc(S(=O)(=O)Nc2ccc3c(c2)C(=O)N([C@H](C)CO)C[C@@H](C)[C@H](CN(C)Cc2ccc(Cl)c(Cl)c2)OCCCC[C@H](C)O3)cc1`: the growth inhibition call is “inactive”.
As to `CC1(C)[C@H](C(=O)O)N2C(=O)C[C@H]2S1(=O)=O`, the growth inhibition call was “inactive”.
`N=C(N=C(N)N)NCCc1ccccc1`: the growth inhibition call is “inactive”.
On to `C[C@@H]1O[C@@H](O[C@H]2[C@H](Oc3cc(O)c4c(c3)O[C@H](c3ccc(O)cc3)CC4=O)O[C@H](CO)[C@@H](O)[C@@H]2O)[C@H](O)[C@H](O)[C@H]1O`, for which the growth inhibition call was “inactive”.
In the case of `CCn1cc(C(=O)O)c(=O)c2ccc(C)nc21`, the growth inhibition call is “inactive”.
As to `C[C@@H]1CN([C@@H](C)CO)C(=O)c2cc(NS(=O)(=O)c3ccccc3)ccc2O[C@H]1CN(C)S(=O)(=O)c1cccs1`, the growth inhibition call is “inactive”.
On to `COc1ccc(S(=O)(=O)N(C)C[C@H]2OCCCC[C@H](C)Oc3ccc(NC(=O)CCC(F)(F)F)cc3C(=O)N([C@H](C)CO)C[C@H]2C)cc1`, for which the growth inhibition call is “inactive”.
Regarding `O=C(C[C@@H]1CC[C@@H]2[C@H](COC[C@H](O)CN2C(=O)Nc2ccc(Cl)cc2)O1)NCCc1ccncc1`, the growth inhibition call was “inactive”.
On to `Cc1noc(C)c1NC(=O)Nc1ccc2c(c1)C(=O)N([C@@H](C)CO)C[C@H](C)[C@@H](CN(C)C(=O)Nc1ccc(C(F)(F)F)cc1)O2`, for which the growth inhibition call was “inactive”.
For the molecule `C[C@@H](Oc1ccccc1Cl)c1nc2ccc(Cl)cc2[nH]1`, the growth inhibition call is “active”.
For the molecule `CON=C(C(=O)NC1C(=O)N2C(C(=O)OC(C)OC(C)=O)=C(COC(N)=O)CSC12)c1ccco1` (configuration not stated), the growth inhibition call is “inactive”.
Under `C[C@H]1CN([C@@H](C)CO)S(=O)(=O)c2ccc(C#Cc3ccc(F)cc3)cc2O[C@H]1CN(C)C(=O)CN(C)C` stands “active”; under `O=C(CN1C(=O)c2cccc3cccc(c23)C1=O)N1CCN(CCN2C(=O)[C@@H]3[C@@H](C2=O)[C@@H]2C=C[C@@H]3C2)CC1`, “inactive”; under `Cc1ccc(S(=O)(=O)Nc2ccc3c(c2)C(=O)N([C@H](C)CO)C[C@@H](C)[C@@H](CN(C)Cc2ccc4c(c2)OCO4)OCCCC[C@@H](C)O3)cc1`, “inactive”.
Take `COc1ccc(C[C@H](N)C(=O)N[C@H]2[C@@H](O)[C@@H](n3cnc4c(N(C)C)ncnc43)O[C@@H]2CO)cc1`: the growth inhibition call is “active”.
With `CO[C@@H](CN(C)C(=O)Nc1ccc(C(F)(F)F)cc1)[C@H](C)CN(Cc1ccccc1Cl)[C@H](C)CO`, the growth inhibition call was “inactive”.
Under `OCCC[C@@H](O)c1ccc(OCCO)cc1` stands “inactive”.
Consider `CCn1cc(C(=O)N2CCN(C)CC2)c(=O)c2cc(S(=O)(=O)N(C)C)ccc21`, for which the growth inhibition call was “inactive”.
Under `C[C@@H]1CN([C@@H](C)CO)S(=O)(=O)c2ccc(C#Cc3ccc(F)cc3)cc2O[C@@H]1CN(C)C(=O)CN(C)C` stands “inactive”.
Consider `N=C(N)NCCC[C@@H](NC(=O)CC1(CC(=O)N2CCN([C@H]3c4ccccc4NC(=O)c4ccccc43)CC2)CCCC1)C(=O)NCCn1c(=O)n(-c2ccccc2)n(-c2ccccc2)c1=O`, for which the growth inhibition call was “active”.
Consider `Nc1nc(/C(=C/CC(=O)O)C(=O)N[C@@H]2C(=O)N3C(C(=O)O)=CCS[C@H]23)cs1`, for which the growth inhibition call was “inactive”.
In the case of `Cc1noc(C)c1S(=O)(=O)Nc1ccc2c(c1)CC(=O)N([C@@H](C)CO)C[C@H](C)[C@H](CN(C)S(=O)(=O)c1ccccc1)O2`, the growth inhibition call was “inactive”.
In the case of `CC(C)(C)Cc1ccc(OCCCC(=O)O)c(CC(C)(C)C)c1`, the growth inhibition call was “active”.
In the case of `C[C@H]1CN([C@@H](C)CO)C(=O)c2cc(NC(=O)Nc3ccc(C(F)(F)F)cc3)ccc2O[C@H]1CN(C)Cc1ccc(C(=O)O)cc1`, the growth inhibition call was “inactive”.
Under `CC1(C)Cc2c(-c3ccccc3)c(-c3ccc(Cl)cc3)c(CC(=O)O)n2C1` stands “active”; under `COCC(=O)Nc1ccc2c(c1)C(=O)N(C)C[C@@H](OC)[C@H](C)CN(Cc1cccc(F)c1)[C@H](C)CO2`, “inactive”; under `Cc1cc(=O)n2nc(CC(=O)NCCCn3c(C)cccc3=O)nc2[nH]1`, “inactive”.
Turning to `NNCCc1ccccc1`, the growth inhibition call was “active”.
`NS(=O)(=O)c1ccc(Cl)cc1[N+](=O)[O-]`: the growth inhibition call was “inactive”.
On to `Cc1ccc(S(=O)(=O)Nc2ccc3c(c2)C(=O)N([C@H](C)CO)C[C@@H](C)[C@H](CN(C)S(=O)(=O)c2ccc(C)cc2)OCCCC[C@H](C)O3)cc1`, for which the growth inhibition call was “inactive”.
As for `CCS(=O)(=O)Nc1ccc2c(c1)C(=O)N(C)C[C@H](OC)[C@@H](C)CN(Cc1nccs1)[C@H](C)CO2`, the growth inhibition call is “inactive”.
With `O=C(NCCN1CCOCC1)C(=O)NC[C@H]1OCCN1S(=O)(=O)c1ccc(F)cc1`, the growth inhibition call is “inactive”.
In the case of `C[C@H]1CN([C@@H](C)CO)C(=O)Cc2cc(NC(=O)CCN3CCOCC3)ccc2O[C@@H]1CN(C)C(=O)Nc1ccccc1`, the growth inhibition call was “inactive”.
For the molecule `C[C@H]1CN([C@@H](C)CO)C(=O)CCCn2cc(nn2)CO[C@H]1CN(C)C(=O)Nc1ccc(C(F)(F)F)cc1`, the growth inhibition call was “inactive”.
For the molecule `Cc1ccc(Sc2c(-c3ccccc3)nc3sccn23)cc1`, the growth inhibition call is “inactive”.
As to `O=C(Nc1ccc([N+](=O)[O-])cc1Cl)c1cc(Cl)ccc1O`, the growth inhibition call was “inactive”.
For the molecule `C[C@H](CO)N1C[C@H](C)[C@@H](CN(C)Cc2ccc(Oc3ccccc3)cc2)Oc2c(NC(=O)C3CC3)cccc2C1=O`, the growth inhibition call is “inactive”.
`C[C@H](CO)N1C[C@H](C)[C@H](CN(C)C(=O)Nc2ccccc2)Oc2c(NC(=O)Nc3ccc(C(F)(F)F)cc3)cccc2C1=O`: the growth inhibition call is “inactive”.
Take `C[C@@H]1CN([C@@H](C)CO)C(=O)c2cccc(NC(=O)c3ccc(-c4nccs4)cc3)c2O[C@H]1CN(C)S(=O)(=O)c1cn(C)cn1`: the growth inhibition call was “inactive”.
With `COc1ccc(NC(=O)N2CCCCN3[C@H](COCCN(C)C)[C@H](c4ccc(C#Cc5ccccc5)cc4)[C@@H]3C2)cc1` the entry was “active”; with `O=C(Cn1cnnn1)NC1C(=O)N2C(C(=O)O)=C(CSc3nncs3)CSC12` (configuration not stated), “active”.
In the case of `O=C(C[C@@H]1CC[C@@H]2[C@H](COC[C@@H](O)CN2C(=O)Nc2cccc(Cl)c2)O1)NCCCN1CCOCC1`, the growth inhibition call is “active”.
With `CC=C(C(=CC)c1ccc(O)cc1)c1ccc(O)cc1` the entry was “active”; with `C[C@H]1CN([C@@H](C)CO)C(=O)c2cc(NC(=O)Nc3cccc4ccccc34)ccc2O[C@@H]1CN(C)Cc1ccc(-c2ccccc2)cc1`, “inactive”; with `COc1ccc2c3c([nH]c2c1)[C@H](CO)N(C[C@]13CCN(CC1)CC1CCCC1)C(=O)Nc1cccc(c1)F`, “inactive”.
With `O=C(C[C@@H]1C=C[C@@H](NS(=O)(=O)c2ccc(F)cc2)[C@H](CO)O1)N1CCC(Cc2ccccc2)CC1` the entry was “inactive”.
Under `O=C(C[C@H]1CC[C@H]2[C@@H](COC[C@@H](O)CN2S(=O)(=O)c2ccc(Cl)cc2)O1)NCC1CCCCC1` stands “inactive”; under `CN(C)CCN(Cc1ccccc1)c1ccccn1.O=C(O)CC(O)(CC(=O)O)C(=O)O`, “inactive”.
As to `C[C@@H]1CN([C@@H](C)CO)C(=O)c2cc(C#Cc3ccncc3)cnc2O[C@H]1CN(C)S(=O)(=O)c1ccccc1F`, the growth inhibition call was “inactive”.
With `C[C@@H]1CN([C@H](C)CO)C(=O)c2cc(NS(=O)(=O)c3ccccc3)ccc2O[C@@H](C)CCCCO[C@H]1CN(C)C(=O)NC1CCCCC1` the entry was “inactive”; with `COC(=O)C[C@@H]1CC[C@H]2[C@@H](COC[C@@H](O)CN2S(=O)(=O)c2ccc(F)cc2)O1`, “inactive”.
`C[C@@H]1CN([C@H](C)CO)S(=O)(=O)c2ccc(C#Cc3ccccc3)cc2O[C@@H]1CN(C)C(=O)CN(C)C`: the growth inhibition call was “active”.
As for `COc1ccc(S(=O)(=O)Nc2ccc3c(c2)C(=O)N([C@H](C)CO)C[C@H](C)[C@@H](CN(C)Cc2ccc(C(=O)O)cc2)OCCCC[C@@H](C)O3)cc1`, the growth inhibition call is “inactive”.
With `C[C@H]1CN([C@@H](C)CO)C(=O)Cc2cc(NS(=O)(=O)c3ccc(F)cc3)ccc2O[C@@H]1CN(C)S(C)(=O)=O` the entry was “inactive”; with `Cc1noc(C)c1S(=O)(=O)N(C)C[C@@H]1Oc2ccc(NC(=O)C3CC3)cc2CC(=O)N([C@@H](C)CO)C[C@@H]1C`, “inactive”; with `C[C@@H]1CCCCO[C@@H](CN(C)Cc2ccncc2)[C@H](C)CN([C@H](C)CO)C(=O)c2cc(NC(=O)CCC(F)(F)F)ccc2O1`, “inactive”.
As for `O=C(CN1CCOCC1)N/N=C/c1ccc([N+](=O)[O-])o1`, the growth inhibition call was “active”.
Regarding `CN1C(=O)[C@H]2[C@H](C1=O)[C@H]1C=C(c3ccc(CO)cc3)[C@@H]2[C@H](c2cccs2)N1Cc1cccc(OC(F)(F)F)c1`, the growth inhibition call was “active”.
Under `CCn1cnc2c(=O)[nH][nH]c(=O)c21` stands “inactive”; under `Cc1noc(C)c1S(=O)(=O)Nc1ccc2c(c1)C(=O)N([C@H](C)CO)C[C@@H](C)[C@H](CN(C)Cc1ccc3c(c1)OCO3)O2`, “inactive”.
For `C[C@@H]1CN([C@H](C)CO)S(=O)(=O)c2ccc(C#Cc3ccc(F)cc3)cc2O[C@H]1CN(C)C(=O)CN(C)C`, the growth inhibition call is “inactive”.
Regarding `C[C@@H]1CN([C@H](C)CO)S(=O)(=O)c2ccc(C#CC3(O)CCCC3)cc2O[C@H]1CN(C)C(=O)Cc1cccnc1`, the growth inhibition call is “inactive”.
Regarding `CC=Cc1ccc2n(c1=O)C[C@@H]1[C@@H](CO)[C@H](C(=O)NC3CCC3)N(S(C)(=O)=O)[C@H]21`, the growth inhibition call was “inactive”.
As for `COc1ccc(NC(=O)N(C)C[C@@H]2OCCCC[C@@H](C)Oc3ccc(NC(=O)NC(C)C)cc3C(=O)N([C@H](C)CO)C[C@@H]2C)cc1`, the growth inhibition call is “inactive”.
